A selection: hits, their analogues and other compounds. The true share with any hit is near 6.1%.
ERK AVP block: qHTS Assay for Inhibitors of the ERK Signaling Pathway using a Homogeneous Screening Assay; AID 995, 2007; Potency, µM (series often up to 57.5 µM), inactives show top-dose activity, negative = inhibition, usual class: inhibitors; hit rate 0.99% among 72,000; HEK293-V1b, vasopressin-stimulated pERK AlphaScreen; also: % is scaled to controls: 0 for no effect and ±100 for the full control effect; nearly all actives have a fitted effect of over 55% in size
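qHTS, compounds titrated on V1b-expressing HEK293 cells. Preincubation 30 min at 37C, vasopressin 25 nM for 5 min, lysis 10 min, bead incubation 5 hr at room temperature.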
Luciferase inh: qHTS Assay for Inhibitors of Firefly Luciferase; Luciferin 4-monooxygenase (Photinus pyralis), P08659; purified firefly luciferase, luminescence, 8 min; Potency, µM (series often up to 57.1 µM), inactives show at the highest dose activity change, negative = inhibition, most hits filed as inhibitors; hit rate 2.2% among 72,000; AID 411, 2009; also: % is scaled to controls: 0 for no effect and ±100 for the full control effect; nearly all actives have a fitted effect of over 40% in size
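Titration-based qHTS; buffer 50 mM imidazole pH 7.2, 50 mM KCl, 7 mM MgCl2, 10 uM ATP, 0.01% Tween 20, 0.05% BSA; luciferase/luciferin detector mix added after compound; 8 min, ambient; luminescence.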
TSHR ag: qHTS Assay for Agonists of the Thyroid Stimulating Hormone Receptor; Thyrotropin receptor (Homo sapiens), P16473; HEK293-CNG-TSHR cells (CNG channel as cAMP sensor), membrane potential dye, cAMP; Potency, µM (series often up to 57.1 µM), without a hit: at the highest dose activation, hits mostly activators; hit rate 0.48% among 73,000; AID 926, 2007; active = well fitted activation curve with a large enough effect in the main read-out, with a control signal flat, not every such curve was filed as active; inconclusive = small, poorly fitted or top-dose-only effect, or a change in a side signal; inactive = no such curve, though single readings can be large or run the other way; % of control where 0% means no effect;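 also: the control signal comes from parental cells without the receptor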
Target sequence (P16473 whole entry, looked up): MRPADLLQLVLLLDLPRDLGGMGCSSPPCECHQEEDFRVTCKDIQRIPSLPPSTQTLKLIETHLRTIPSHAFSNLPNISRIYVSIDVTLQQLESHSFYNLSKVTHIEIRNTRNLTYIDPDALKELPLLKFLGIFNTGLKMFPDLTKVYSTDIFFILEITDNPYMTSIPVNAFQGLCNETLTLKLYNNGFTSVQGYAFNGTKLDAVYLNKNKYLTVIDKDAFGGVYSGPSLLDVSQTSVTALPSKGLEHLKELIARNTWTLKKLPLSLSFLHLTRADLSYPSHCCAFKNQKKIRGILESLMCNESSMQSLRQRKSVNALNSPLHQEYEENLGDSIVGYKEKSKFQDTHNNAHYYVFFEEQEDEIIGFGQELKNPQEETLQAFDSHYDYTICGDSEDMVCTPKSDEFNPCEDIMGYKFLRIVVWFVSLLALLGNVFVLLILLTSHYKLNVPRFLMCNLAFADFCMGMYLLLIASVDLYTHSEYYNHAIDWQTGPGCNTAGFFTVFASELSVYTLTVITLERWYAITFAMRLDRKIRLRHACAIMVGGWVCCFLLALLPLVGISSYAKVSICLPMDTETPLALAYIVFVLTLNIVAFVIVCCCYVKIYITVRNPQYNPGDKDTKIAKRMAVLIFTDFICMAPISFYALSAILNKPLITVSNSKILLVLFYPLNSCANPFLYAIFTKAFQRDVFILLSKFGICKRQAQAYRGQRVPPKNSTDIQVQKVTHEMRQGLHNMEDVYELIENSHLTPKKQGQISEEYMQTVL
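HEK 293 cells stably expressing TSHR and a cAMP-gated CNG channel; parental CNG-only cells as counterscreen. Cells preloaded 60 min with membrane potential dye plus 100 uM RO 20-1724, then compound 30 min; fluorescence read at 590 nm.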
GBA mod: Glucocerebrosidase. Lysosomal acid glucosylceramidase (Homo sapiens), P04062. purified enzyme, resorufin glucoside fluorescence (screen aimed at inhibitors), 20 min. Potency, µM. hit rate 1.1% among 48,000. AID 360, 2006; in the data active = potency below about 15 µM; inconclusive = mostly about 16 µM to 33 µM;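 also: the screen sought inhibitors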
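Wild-type enzyme at 0.2 nM final in 50mM citric acid/KH2PO4, 10mM sodium taurocholate, 0.01% tween-20, pH 5.9, with resorufin beta-D-glucopyranoside at 30 uM final. Compounds titrated, 20 min at RT, red fluorescence read; AC50 from titration.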
Bst PK mod: Pyruvate Kinase. AID 361, 2006. purified pyruvate kinase, luminescence ATP production; ribose 5-phosphate activator present at AC10. Potency, µM. hit rate 1.2% among 51,000; in the data active = potency below about 11 µM; inconclusive = mostly about 12 µM to 25 µM;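 the screen sought inhibitors and activators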;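 also: scaled between full activation by ribose 5 phosphate and full inhibition by luteolin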
HEK293 cAMP ctrl: qHTS Assay for Agonists of the Thyroid Stimulating Hormone Receptor: Activators of Intracellular cAMP Concentrations in Parental HEK 293. hit rate 2.5% among 73,000. Potency, µM (top dose mostly 57.1 µM), for inactives: at the top dose activation, actives largely listed as activators. parental HEK293 CNG cAMP sensor, membrane potential fluorescence. AID 938, 2007; also: % of control where 0% means no effect; nearly all actives have a fitted effect of over 55% in size
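Parental HEK 293 cells stably expressing a cAMP-gated CNG channel were loaded with membrane potential dye containing 100 uM RO 20-1724 for 60 min. Compound added for 30 min; depolarization read as fluorescence intensity at 590 nm.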
The depositor's hits bear a star; [ ] = dose if it differs, or a comment. Unless noted, calls follow the shape of the dose curve; as a rule, active = well fitted curve in the direction sought with a large enough effect; inconclusive = small, poorly fitted or top-dose-only effect, or another doubt; inactive = no such curve, though single readings can be large; an effect the other way counts as inactive or inconclusive. Potency is read from the fitted curve at half-maximal effect.

Results for COc1ccc(C)cc1NC(=O)CCC(=O)Nc1ccc2nc(N3CCN(C)CC3)cc(C)c2c1 ?
ERK AVP block: -2%; Luciferase inh: -6%; TSHR ag: -8%; GBA mod: 9.5*; Bst PK mod: >57; HEK293 cAMP ctrl: -3%

What do the screens show for `CCOc1ccc2[nH]c(=O)c(C(c3nnnn3Cc3ccco3)N3CCCC(C)C3)cc2c1` (stereo not given)?
ERK AVP block: 12%; Luciferase inh: -1%; TSHR ag: inconclusive; GBA mod: inactive; Bst PK mod: >57; HEK293 cAMP ctrl: 7.9µM*

Results for Cc1cccc2[nH]c(-c3ccc(NC(=O)c4ccco4)cc3)nc12 ?
ERK AVP block: 11%; Luciferase inh: 16µM*; TSHR ag: -25%; GBA mod: >77; Bst PK mod: inconclusive; HEK293 cAMP ctrl: 3%

How did C#CCN1C(C)=C(C(=O)OC)[C@@H](c2cccc([N+](=O)[O-])c2)C(C(=O)OCC)=C1C do in these assays?
ERK AVP block: -5%; Luciferase inh: -4%; HEK293 cAMP ctrl: 8%

What do the screens show for `O=C(c1cn(-c2ccccc2)nc1-c1cccs1)N1CCN(c2ccccn2)CC1`?
ERK AVP block: inconclusive; Luciferase inh: 25µM*; TSHR ag: 24%; Bst PK mod: inactive; HEK293 cAMP ctrl: 7%

What do the screens show for `O=C(N/N=C1/C[C@@H](O)[C@@H](O)[C@@H]2[C@@H]3C(=O)N(Cc4ccccc4)C(=O)[C@H]3CC[C@@H]12)OCc1ccccc1`?
ERK AVP block: 0%[11.5 µM]; Luciferase inh: 1%[11.4 µM]; TSHR ag: -2%[11.4 µM]; HEK293 cAMP ctrl: -6%[11.4 µM]

What do the screens show for `Cc1cc(N2CCN(C(=O)c3ccco3)CC2)n2nc(-c3cccc(Cl)c3)cc2n1`?
ERK AVP block: 25µM*; Luciferase inh: -2%; TSHR ag: inconclusive; GBA mod: >77; Bst PK mod: >57; HEK293 cAMP ctrl: inconclusive

How did COc1ccc(NC(C)=O)cc1NC(=O)CSc1nnc(-c2ccccc2)n1N do in these assays?
ERK AVP block: -13%; Luciferase inh: 1%; TSHR ag: 16%; GBA mod: >77; Bst PK mod: >57; HEK293 cAMP ctrl: -9%

Results for c1coc(-c2nnc3sc(-c4cccs4)nn23)c1 ?
Luciferase inh: 0%[25.5 µM]; Bst PK mod: 9*

What do the screens show for `O=C(CN1C2=NCCCN2c2ccccc21)c1ccc(Br)s1`?
ERK AVP block: -9%; Luciferase inh: 1%; TSHR ag: 17%; GBA mod: 6.6*; Bst PK mod: >57; HEK293 cAMP ctrl: 23%

How did C=Cc1ccccc1C=C do in these assays?
ERK AVP block: 7%; TSHR ag: -9%; HEK293 cAMP ctrl: -1%

What do the screens show for `O=S(=O)(c1ccccc1)N1CCC2(CC1)CN(c1ncccn1)C2`?
ERK AVP block: -10%; Luciferase inh: -11%[11.4 µM]; TSHR ag: -3%; HEK293 cAMP ctrl: 5%

How did CC(=O)Nc1ccc(-c2nc(C)c(C(C)=O)n2O)cc1 do in these assays?
ERK AVP block: -10%; Luciferase inh: -24%; TSHR ag: 4%; Bst PK mod: 6.6*; HEK293 cAMP ctrl: 29%

How did Cc1cccc(-c2nnc(SCC#N)n2-c2ccccc2)c1 do in these assays?
ERK AVP block: inconclusive; Luciferase inh: 1%; TSHR ag: 13%; GBA mod: >77; Bst PK mod: >57; HEK293 cAMP ctrl: 14%

What do the screens show for `Cc1ccc(SCc2nc(-c3ccccn3)no2)cc1`?
ERK AVP block: 3%; Luciferase inh: -4%; TSHR ag: 13%; GBA mod: >77; Bst PK mod: >57; HEK293 cAMP ctrl: 11%

What do the screens show for `Cc1cc(NC(=O)CSc2cn(CCNC(=O)c3ccc(Cl)cc3)c3ccccc23)no1`?
Luciferase inh: -2%; TSHR ag: inconclusive; HEK293 cAMP ctrl: inconclusive

Results for c1ccc(-c2noc(-c3cccc4ccccc34)n2)cc1 ?
ERK AVP block: 97%; Luciferase inh: 16µM*; Bst PK mod: inactive; HEK293 cAMP ctrl: 20%

How did Cc1cccc(NC(=O)CSc2nnc(-c3ccccc3)n2N)c1 do in these assays?
ERK AVP block: 11%; Luciferase inh: 4%; TSHR ag: 7%; GBA mod: >77; Bst PK mod: >57; HEK293 cAMP ctrl: -12%

How did CN1CCc2nc(SCCOc3ccccc3)c(C#N)cc2C1 do in these assays?
ERK AVP block: 4%; Luciferase inh: -2%; TSHR ag: inconclusive; GBA mod: 10*; Bst PK mod: >57; HEK293 cAMP ctrl: inconclusive

Results for Cc1ccccc1NC(=O)c1nc[nH]c1C(=O)NCc1ccccc1 ?
ERK AVP block: 25µM*; Luciferase inh: 2%; TSHR ag: -22%; Bst PK mod: >57; HEK293 cAMP ctrl: 9%

Results for Cc1noc(C)c1COC(=O)c1ccc(-c2nc3ccccc3s2)s1 ?
ERK AVP block: -9%; Luciferase inh: 8%; TSHR ag: 21%; GBA mod: inconclusive; Bst PK mod: >57; HEK293 cAMP ctrl: 25%

Results for Cc1onc(-c2ccccc2Cl)c1-c1nc(-c2ccccn2)no1 ?
ERK AVP block: -13%; Luciferase inh: 2%; TSHR ag: inconclusive; GBA mod: >77; Bst PK mod: >57; HEK293 cAMP ctrl: 32µM*

How did COc1ccc(CCNC(=O)c2cc(-c3ccccc3O)n[nH]2)cc1OC do in these assays?
ERK AVP block: inconclusive; Luciferase inh: 0%; GBA mod: inconclusive; Bst PK mod: >57; HEK293 cAMP ctrl: 1%

Results for COCCCn1c2nc3ccccc3nc2c2c(=O)n(Cc3ccccc3Cl)cnc21 ?
ERK AVP block: 7%; Luciferase inh: 2%; TSHR ag: inconclusive; GBA mod: >77; Bst PK mod: >57; HEK293 cAMP ctrl: 25µM*

How did CC(C)c1cc(C(F)(F)F)nc(NNc2nc(C(C)C)cc(C(F)(F)F)n2)n1 do in these assays?
ERK AVP block: -1%[11.5 µM]; Luciferase inh: 3%[11.4 µM]; TSHR ag: inconclusive; HEK293 cAMP ctrl: 5µM*

How did CCN(CC)c1ccc2cc(C(=O)Nc3ccccn3)c(=O)oc2c1 do in these assays?
Luciferase inh: 1µM*; Bst PK mod: inactive

How did c1ccc(-c2noc(-c3cccnc3)n2)nc1 do in these assays?
ERK AVP block: -22%; Luciferase inh: inconclusive; TSHR ag: inconclusive; GBA mod: >77; HEK293 cAMP ctrl: inconclusive

What do the screens show for `COc1ccc(CNC(=O)C(c2ccco2)N(Cc2cccs2)C(=O)Cc2cccs2)cc1` (stereo not given)?
ERK AVP block: -18%; Luciferase inh: -1%; TSHR ag: inconclusive; GBA mod: >77; Bst PK mod: >57; HEK293 cAMP ctrl: 20µM*

Results for COC(=O)[C@@H]1C[C@H]1[C@@H](NC(=O)c1ccc(Br)cc1)c1ccccc1 ?
ERK AVP block: -2%; TSHR ag: inconclusive; HEK293 cAMP ctrl: inconclusive
